Assay [1] can be described thus: qHTS for Inhibitors of the Functional Ribonucleoprotein Complex (vRNP) of Lassa (LASV) Arenavirus: Viability assay - alamar blue signal for LASV Primary Screen (AID 1347083; calls by dose curve; tested in HEK293 reporter line; further: nearly all actives have a fitted effect of over 80% in size; further: potency means the concentration at half of the fitted maximal effect).
Assay [2] can be described thus: Validation screen for inhibitors of Lassa infection (AID 463096). Further: potency means the concentration at half of the fitted maximal effect. On activity change, negative = inhibition: on the % scale 0 is the no-effect control and ±100 the full control effect.
A short description of assay [3]: Inducers of the Endoplasmic Reticulum Stress Response (ERSR) in human glioma: Validation (AID 504836; active means well fitted curve in the direction sought with a large enough effect; an effect the other way counts as inactive or inconclusive; further: 0% is about no effect). Put shortly:
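ERSR induction read as luciferase luminescence (Bright-Glo, 10 min at room temperature) in stably transfected human U87-MG glioma cells exposed to compounds for 16 h, using GRP78 as sensor.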

Assay [4] in a line: qHTS for Inhibitors of the Functional Ribonucleoprotein Complex (vRNP) of Lassa (LASV) Arenavirus: LASV Primary Screen - GLuc reporter signal (AID 1347082; calls by dose curve; tested in HEK293 reporter line; further: nearly all actives have a fitted effect of over 60% in size; further: potency means the concentration at half of the fitted maximal effect; on activity change, negative = inhibition: on the % scale 0 is the no-effect control and ±100 the full control effect).
Assay [5] can be described thus: Cytotoxicity counterscreen for inhibitors of SARS-CoV-2 cell entry (AID 1645845). Further: nearly all actives have a fitted effect of over 50% in size. The essentials:
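ATP-content luminescence (ATPLite 1step, 15 min RT) read after 48 h compound exposure of Expi293F cells stably expressing human ACE2; normalized to cells-only wells and media-only wells.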

Assay [6] is described as follows: Primary qHTS to identify inhibitors of SARS-CoV-2 cell entry (AID 1645846). Further: nearly all actives have a fitted effect of over 45% in size. Further: potency means the concentration at half of the fitted maximal effect. The note with it: activity change, negative = inhibition: at 57.1 µM (top of the series) unless noted. The essentials: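 Data are normalized to wells receiving SARS-CoV-2-S pseudoparticles and those given bald particles. Entry signal was luciferase luminescence in stable hACE2 Expi293F cells, 48 hr post-infection, after 1 hr compound pretreatment.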

Assay [7] in a line: Confirmatory qHTS to identify inhibitors of SARS-CoV-2 cell entry (AID 1645844). Further: on the % scale 0 is the no-effect control and ±100 the full control effect; nearly all actives have a fitted effect of over 45% in size. Put shortly:
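Luminescence entry read-out after 48 h: spike-pseudotyped MLV particles (Wuhan-Hu-1, 19-aa C-terminal truncation) added to compound-pretreated (1 h) HEK293-ACE2 cells; Data were normalised to bald PP and spike PP wells.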

Assay [8] can be described thus: VSVG counterscreen qHTS to identify inhibitors of SARS-CoV-2 cell entry (AID 1645847). Further: potency means the concentration at half of the fitted maximal effect; nearly all actives have a fitted effect of over 65% in size. The essentials: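 Counterscreen using VSV-G (not spike) pseudotyped MLV particles on ACE2-expressing Expi293F cells after 1 h compound preincubation; infection ran 48 h at 37 °C. Data normalized to VSV-G PP and bald-PP wells.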
The target of assay [9] is Alpha-galactosidase (Coffea arabica) (UniProt Q42656). The experiment in a line: Counterscreen for Glucocerebrosidase Inhibitors: qHTS Assay for Coffee Bean alpha-Galactosidase at pH 4.5 (AID 957; active means well fitted curve in the direction sought with a large enough effect; an effect the other way counts as inactive or inconclusive;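 further: plate controls were enzyme alone for no effect and no enzyme for full effect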). Put shortly: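 Quantitative HTS of compounds (0.7 nM to 77 uM) against coffee bean alpha-galactosidase at pH 4.5, measuring 4-methylumbelliferone fluorescence released from 80 uM substrate.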
Sequence of Alpha-galactosidase (Coffea arabica) (Q42656 whole entry, looked up): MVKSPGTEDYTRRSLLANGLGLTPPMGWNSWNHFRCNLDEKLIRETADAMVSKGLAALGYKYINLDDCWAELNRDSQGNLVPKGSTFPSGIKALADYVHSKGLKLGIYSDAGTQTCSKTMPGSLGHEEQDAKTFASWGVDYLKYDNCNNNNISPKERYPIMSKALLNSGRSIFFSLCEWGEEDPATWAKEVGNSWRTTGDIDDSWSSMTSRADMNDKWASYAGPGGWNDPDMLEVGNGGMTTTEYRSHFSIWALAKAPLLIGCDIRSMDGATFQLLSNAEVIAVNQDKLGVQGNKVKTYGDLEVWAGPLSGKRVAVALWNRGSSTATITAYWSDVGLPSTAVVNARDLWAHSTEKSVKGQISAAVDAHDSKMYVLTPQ

Assay [10] has the same target. The experiment in a line: Counterscreen for Glucocerebrosidase Inhibitors: qHTS Assay for Coffee Bean alpha-Galactosidase at pH 5.9 (AID 998; active means well fitted curve in the direction sought with a large enough effect; an effect the other way counts as inactive or inconclusive;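 further: plate controls were uninhibited enzyme for no effect and no-enzyme basal signal for full effect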). The essentials: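 Fluorogenic 4-MU substrate hydrolysis, 80 uM substrate and 2 nM coffee bean alpha-galactosidase, pH 5.9 citrate buffer, 20 min at room temperature, then NaOH/glycine stop. Titration 0.7 nM–77 uM, normalized to no-enzyme and enzyme controls, AC50 via Hill equation.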

A short description of assay [11]: qHTS for Inhibitors of the Functional Ribonucleoprotein Complex (vRNP) of Lymphocytic Choriomeningitis Arenaviruses (LCMV): Viability assay - alamar blue signal for LCMV Primary Screen (AID 1347085; calls by dose curve; tested in HEK293 reporter line; further: on the % scale 0 is the no-effect control and ±100 the full control effect; nearly all actives have a fitted effect of over 80% in size).

For 34 compounds, Potency, outcome and activity change, negative = inhibition results are on record in PubChem BioAssay (NCATS).

Each structure is given as a SMILES string. Results filed as inconclusive are left out. Activity calls are given as the source filed them. Unless noted, the call rests on the fitted dose curve.

Take `CC(C)C[C@@H]1NC(=O)[C@H](Cc2ccccc2)N(C)C(=O)[C@H](C)NC(=O)c2ccccc2NC(=O)[C@H](Cc2ccc(O)cc2)N(C)C1=O`: the Potency in assay [1] is 8.91 µM (active).
For `CCC1(O)CC2CN(CCc3c([nH]c4ccccc34)[C@@](C(=O)OC)(c3cc4c(cc3OC)N(C=O)C3[C@]45CCN4CC=C[C@@](CC)([C@@H](OC(C)=O)[C@]3(O)C(=O)OC)[C@H]45)C2)C1` (stereo partly drawn), the Potency in [2] is 20 µM (active). Also, the result in [3] was inactive. The Potency result in assay [4] is “inactive”.
Turning to `CC(C)ON([C@@H](C(=O)NO)C(C)C)S(=O)(=O)c1ccc(-c2ccccc2)cc1`, the compound was called inactive in [3]. In addition, in assay [4], the Potency entry is “inactive”.
Consider `CCCCCCC/C=C/C=O`, for which, in assay [1], the Potency result is “inactive”.
Same read-out and setting: the same measure for `Oc1ccc(C2=Cc3ccc(O)cc3OC2)cc1`: 24.3 µM (active).
For `Cc1cc(Nc2ncnc3ccc(-c4ccc(CNCCS(C)(=O)=O)o4)cc23)ccc1Oc1ccn2ncnc2c1`, the Potency in [4] was 15.3 µM (active). Further, the Potency result in assay [5] and in assay [6] was “inactive” in each case.
In the case of `Oc1ccc2ccccc2c1SSc1c(O)ccc2ccccc12`, the compound was called inactive in assay [3]. Besides, the Potency result in assay [4] and in [5] was “inactive” throughout.
In the case of `C[C@]12CC[C@H](O)CC1=CCC1C2CC[C@]2(C)C(n3cnc4ccccc43)=CCC12` (stereo partly drawn), the Potency entry in [4], in [5] and in [6] was “inactive” each time.
On to `COCCOc1nc(-c2ccc(Cl)c(Cl)c2)n(-c2ccc(NC(=O)CCl)cc2)n1`, for which, in assay [1], the Potency entry was “inactive”.
For the compound `COc1ccc(COc2cc3oc(=O)c4cc(C(C)O)ccc4c3cc2OC)cc1` (stereo not drawn), the Potency entry in assay [4] and in assay [5] was “inactive” throughout. Besides, the activity change, negative = inhibition in assay [6] is -25.6%.
As to `CC[C@H](C)C(=O)O[C@H]1CCC=C2C=C[C@H](C)[C@H](CC[C@@H]3C[C@@H](O)CC(=O)O3)[C@H]21`, the call in [3] was inactive. Besides, the Potency result in assay [4] and in assay [7] was “inactive” each time. The activity change, negative = inhibition in [6] is -51.5%.
Turning to `CCOC(=O)N1c2ccc(C(F)(F)F)cc2[C@@H](N(Cc2cc(C(F)(F)F)cc(C(F)(F)F)c2)C(=O)OC)C[C@H]1CC`, the Potency result in assay [4], in assay [5] and in assay [6] was “inactive” throughout.
With `COC(=O)Nc1nc2ccc(C(=O)c3ccc(F)cc3)cc2[nH]1`, the Potency result in [4] and in assay [5] was “inactive” in each case. Moreover, the Potency in [6] was 1.26 µM (active); in assay [8] it was 0.961 µM (active).
With `CC(=O)OC1C(O)C(C)OC(OC2C(OC(=O)C3CCC4C(C3)OC3(CC(OC(=O)/C=C/c5ccccc5)C(C)CO3)C43CO3)OC(C)C(O)C2OC(C)=O)C1O` (stereo not drawn), the Potency in assay [1] is 0.178 µM (active).
For `CNCCc1cnc(CCC(c2ccccc2)c2ccccc2)[nH]1`, the call in assay [3] was inactive. Also, in [4], the Potency result was “inactive”.
Take `CN1CCCC1CCOC(C)(c1ccccc1)c1ccc(Cl)cc1` (stereo not drawn): the Potency in assay [2] was 10 µM (active). Besides, the outcome in assay [3] was inactive. Further, in assay [4], the Potency result was “inactive”.
For `CCCCC[C@H](CC(=O)NO)C(=O)N[C@H](C(=O)N1CCC[C@H]1CO)C(C)C`, the Potency entry in assay [2] and in assay [4] was “inactive” in each case. In addition, in assay [3], the compound was classed as inactive.
In the case of `COc1cc2c(cc1O)CCC1C2CC[C@@]2(C)C1CC[C@@H]2O` (stereo partly drawn), in assay [1], the Potency is 5.44 µM (active).
For `CN(C)c1cc2c(Nc3ccc4c(cnn4Cc4ccccc4)c3)ncnc2cn1`, the result in [9], in assay [10] and in [3] was inactive. In addition, in assay [4], the Potency result is “inactive”.
In the case of `COc1ccc(NC(=O)c2ccc(-c3ccc(-c4noc(C)n4)cc3C)cc2)cc1N1CCN(C)CC1`, the outcome in assay [9], in [10] and in assay [3] was inactive. In addition, the Potency in assay [2] was 7.94 µM (active). In addition, the Potency result in [4] was “inactive”.
Consider `CCOC(=O)N1CCN(/[N+]([O-])=N/Oc2ccc([N+](=O)[O-])cc2[N+](=O)[O-])CC1`, for which the compound was called inactive in assay [3]. Also, the Potency result in assay [4] and in assay [5] was “inactive” in each case. Further, in assay [6], the activity change, negative = inhibition is -5.73%.
Take `c1nc2nc(Nc3ccc(N4CCOCC4)cc3)nc(NC3CCCCC3)c2[nH]1`: the Potency entry in [4] and in assay [5] was “inactive” in each case.
For the compound `CCN(CC)CCCC(C)Nc1nc(C)cc(Nc2ccc3nc(C)cc(N)c3c2)n1` (stereo not drawn), the Potency result in [4] and in [5] was “inactive” throughout. Also, the activity change, negative = inhibition in [6] is -23.9%.
Take `N=C(N)c1ccc(OCCCCCOc2ccc(C(=N)N)cc2)cc1` (tested in a mixture with another compound): the compound was called inactive in assay [10] and in assay [3]. Further, the Potency entry in assay [2] was “inactive”. Also, in assay [4], the Potency is 7.08 µM (active).
For the compound `Oc1cc(-c2nc(-c3ccccc3)[nH]c2-c2ccncc2)ccc1Cl`, in assay [1], the Potency was 1.53 µM (active).
Same read-out and setting: the same measure for `CC[C@]12C=CCN3CC[C@@]4(c5cc([C@@]6(C(=O)OC)C[C@H]7C[C@@H](C(C)(F)F)CN(Cc8c6[nH]c6ccccc86)C7)c(OC)cc5N(C)[C@H]4[C@@](O)(C(=O)OC)[C@H]1OC(C)=O)[C@@H]32`: 0.0172 µM (active); for `O=C(Nc1nc2cccc(-c3ccc(CN4CCS(=O)(=O)CC4)cc3)n2n1)C1CC1`: 38.5 µM (active).
`COc1ccc(-c2cc3ncc(C)n3c(Nc3ncccc3C(N)=O)n2)cc1OC`: the call in [3] was inactive. In [4], the Potency entry is “inactive”.
For the compound `O=C(O)C=Cc1ccc(O)c(O)c1`, in assay [1], the Potency is 43.2 µM (active).
On the same count and under the same terms, for `CC(=O)OC1(C)CC(C)C(=O)C(C(O)CC2CC(=O)NC(=O)C2)C1` (stereo not drawn) the value was “inactive”.
Take `COc1ccc(-n2c(C)c([N+](=O)[O-])c3ccc(O)cc32)cc1`: the Potency entry in assay [4] and in assay [5] was “inactive” each time. Besides, the activity change, negative = inhibition in assay [6] was -4.69%.
Take `O=c1cc(-c2ccccc2)[nH]c2nc(Cl)ccc12`: the call in assay [9], in assay [10] and in [3] was inactive. The Potency entry in assay [2] and in [4] was “inactive” in each case.
As to `CC1CNCCN1S(=O)(=O)c1cccc2cnccc12` (stereo not drawn), the Potency entry in assay [2] and in assay [4] was “inactive” throughout.
Regarding `CC(=CCOc1ccc2ccc(=O)oc2c1)C1=CC(=O)C(C)(C)O1`, the Potency entry in [1] and in [11] was “inactive” each time.
